Results on 44 compounds are retold here after PubChem BioAssay AID903 (National Center for Advancing Translational Sciences (NCATS), 2007).

Out of some 55,000 compounds screened, about 340 (0.62%) were called active. Another 3% or so got no clear call; they are omitted. The sample as a whole holds a higher share of actives than the screen did. A number with no mark means an inactive call. The call rests on the fitted dose curve; in most records, active means well fitted cell-killing curve with a large enough effect; inconclusive means small, poorly fitted or top-dose-only effect; inactive means no such curve, though single readings can be large or run the other way.
Potency means the concentration at half of the fitted maximal effect.

The nature of this experiment: qHTS Screen for Compounds that Selectively Target Cancer Cells with p53 Mutations: Cytotoxicity of p53 Null Cells at the Permissive Temperature. Further: nearly all actives have a fitted effect of over 55% in size.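 On activity change, negative = cytotoxicity: 0% = DMSO only and -100% = full killing by 100 µM tamoxifen.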 To be noted: H1299-neo p53 null cells, ATP luminescence, 24 h, 32C; series mostly up to 46.1 µM; activity change, negative = cytotoxicity: at the top concentration. An outline of the steps:
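H1299-neo (p53-null) cells, 600/well, were pre-incubated overnight at 37C, then exposed to compounds at up to 46 uM for 24 hr at 32C. Viability was measured as ATP content by luminescence, and AC50 values came from Hill fits.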
(Quantitative high-throughput screening tests each substance at several concentrations.)
For `CCCOc1ccc(-c2cccc(NS(=O)(=O)c3ccccc3)c2)nn1`, the “activity change, negative = cytotoxicity” value was 22.4%.
The same measure, in the same setting: the value for `O=C(NCc1ccccc1)C(=O)NCC(c1ccco1)S(=O)(=O)c1ccc(Cl)cc1` (centres undefined) was 7.23%; that for `CCc1ccc(CNC(=O)C2CCN(c3nn4cc(-c5ccc(F)cc5)nc4s3)CC2)cc1` was 0.0691%.
The same measure, in the same setting: as for `COc1ccc(CCN2C(=O)C3CC=C(C)CC3C2=O)cc1OC` (centres undefined), the figure is -0.134%.
Still for that read-out and setting: as for `CCOc1ccc(C(=O)Nc2ccc3nc4c(c(Nc5ccccc5OC)c3c2)CCCC4)cc1`, the figure is -13%.
For `O=C(COc1ccccc1)OCc1cc(=O)n2nc(-c3cccs3)sc2n1`, the “activity change, negative = cytotoxicity” value was 2.83%.
Still for that read-out and setting: the value for `CCC(=O)N1CCc2cc(S(=O)(=O)CCC(=O)N3CCN(c4ccccc4F)CC3)ccc21` was 9.11%.
The same measure, in the same setting: as for `CC(C)NC(=S)N1CCN(S(C)(=O)=O)CC1`, the figure is -2.79%; as for `CCOc1ccc(NC(=O)CCc2c(C)nn(-c3ccc(N4CCCC4)nn3)c2C)cc1`, -3.11%.
Take `COc1ccc(CCNC(=O)CN2C(=O)COc3ccc(S(=O)(=O)N4CCCC4)cc32)cc1OC`: the “activity change, negative = cytotoxicity” value is 3.84%.
Consider `COc1ccc(-c2cc(C(=O)Nc3sc4c(c3C(N)=O)CCCC4)no2)cc1`, for which the “activity change, negative = cytotoxicity” value was 0.619%.
Turning to `Cc1c(C(=O)NCc2ccccc2Br)oc2ccc3c(c12)C(=O)CC(C)(C)O3`, the Potency was 10 µM (active).
With `CC(=O)c1ccc(NC(=O)Nc2ccc([N+](=O)[O-])cc2C)cc1`, the “activity change, negative = cytotoxicity” value was -16.8%.
With `CC(C)c1ccc(NC(=O)c2ccc3c(O)c(S(=O)(=O)c4ccccc4)c(=O)[nH]c3c2)cc1`, the Potency is 12.6 µM (active).
Consider `Cc1ccc(CN2CCC(CNC(=O)c3cnn(-c4ccccc4Cl)c3C3CCN(C(=O)OC(C)(C)C)CC3)CC2)cc1`, for which the “activity change, negative = cytotoxicity” value is 15.7%.
Same read-out and setting: the value for `Cc1ccc(C)n1-c1nnc(N2CCC(C(=O)NCc3ccccc3Cl)CC2)s1` was 9.93%; that for `CCNC(=O)Cn1nc(C)n2c(cc3c(OC)cccc32)c1=O` was -6.05%.
On the same count and under the same terms, as for `Cc1ccc(Cl)cc1NC(=O)CCC(=O)N1CC(C)Sc2ccccc21` (centres undefined), the figure is 3.24%.
Regarding `Clc1ccc(-n2nnnc2-c2cnc(-c3ccccn3)nc2-c2cccs2)cc1`, the “activity change, negative = cytotoxicity” value was 18%.
Still for that read-out and setting: as for `COc1ccc(CCNC(=O)c2cc(=O)c3c(C)cc(C)cc3o2)cc1OC`, the figure is -0.239%.
Still for that read-out and setting: as for `Cc1ccccc1Nc1nn2c(=O)c3ccc(C(=O)NCCc4ccc(Cl)cc4)cc3nc2s1`, the figure is -15.5%.
The same measure, in the same setting: as for `Cn1nnc2c(N3CCN(c4ccccc4)CC3)ncnc21`, the figure is 2.99%.
For `CCc1nc2ccc(C(=O)N3CCN(c4cc(Cl)ccc4C)CC3)cc2nc1CC`, the “activity change, negative = cytotoxicity” value was 16.6%.
On the same count and under the same terms, as for `COc1cc(C(=O)N2CCN(C(=O)COc3cccc(C)c3)CC2)cc(OC)c1OC`, the figure is -0.0506%.
The same measure, in the same setting: the value for `Cc1ccc(-c2nnc(SCC(=O)N/N=C/c3cccs3)n2-c2ccc(C)cc2)cc1` was -10.3%; that for `CCOc1cc(CNCc2ccccn2)ccc1OCC(=O)NC(C)(C)C` was -6.1%; that for `CCCN(CCC)c1c([N+](=O)[O-])c(=O)oc2ccccc12` was 3.8%.
On the same count and under the same terms, the value for `O=C(CCC(=O)N1CC2CCCN2c2ccccc21)NCc1ccccc1Cl` (centres undefined) was -2.37%; that for `Brc1ccc(-c2noc(-c3ccccc3)n2)o1` was -13.7%.
Take `CCOc1ccc(NC(=O)c2cnn(-c3ccccc3)c2-n2cccc2)cc1`: the “activity change, negative = cytotoxicity” value is 60.8%.
The same measure, in the same setting: the value for `O=C(NC1CCCC1)C(c1ccccn1)N(C(=O)c1csnn1)C1CCCC1` (centres undefined) was 1.76%.
Same read-out and setting: as for `COC(=O)c1c(NC(=O)c2ccc(Cl)c(Cl)c2)sc2c1CCCC2`, the figure is 3.23%; as for `COC(=O)c1ccc(NC(=O)c2cnn(-c3ccc(Cl)cc3)c2C2CCN(C(=O)OC(C)(C)C)CC2)cc1`, 16.5%; as for `Cc1nnc(N2CCC(C(=O)Nc3ccc(F)cc3)CC2)c2nn(-c3ccc(Cl)cc3)c(C)c12`, 12.4%.
The same measure, in the same setting: the value for `Cc1nn(-c2nc(-c3ccccc3)cc(C(F)(F)F)n2)c(C)c1Cl` was 5.91%; that for `O=C(CSc1nc2ccccc2[nH]1)Nc1nc(-c2ccccc2)c(-c2ccccc2)o1` was 36%; that for `O=C(Nc1c2c(nc3ccccc13)CCCC2)c1ccccc1Br` was -2.95%.
In the case of `CCc1cc2c(-c3ccccc3)cc(=O)oc2c2c1OCN(Cc1ccc(C)cc1)C2`, the “activity change, negative = cytotoxicity” value was -8.96%.
On the same count and under the same terms, as for `CCNC(=S)N1CCC(c2nc3cc(C)c(C)cc3[nH]2)CC1`, the figure is 8.34%; as for `COC(=O)/C(NC(C)=O)=C(\C)c1ccc(Cl)cc1`, 4.98%; as for `CCOc1ccccc1CNC(=O)Nc1cn(CC(C)C)c(=O)c2ccccc12`, 6.21%.
Still for that read-out and setting: as for `Cc1ccccc1CSc1nc(-c2ccccc2)nc2c1Cc1c(CO)cnc(C)c1O2`, the figure is -0.829%.
`COc1ccc(N2CCN(c3nc(-c4ccccc4F)nc4ccccc34)CC2)cc1`: the “activity change, negative = cytotoxicity” value was 13.6%.
As for `N#C/C(=C\c1ccccc1F)c1nc2ccccc2c(=O)[nH]1`, the “activity change, negative = cytotoxicity” value was -2.22%.
